# Active and inactive are the calls of the source. The calls were made as follows: active = hit-call score of the fitted dose curve at least 0.9, where 1 is the maximum; inactive = score below 0.9.
# Read-out: JUN Transcription Factor, JUN (gene 3725)
# Assay: LTEA_HepaRG_JUN: Life Technologies and Expression Analysis (LTEA) Assay for JUN Transcription Factor using HepaRG (AID 2283513)
# Details: mRNA level, 48 h; actives raise or lower the signal
# Protocol: LTEA_HepaRG is a cell based, multiplexed-readout assay that uses HepaRG, a human liver cell line, with measurements taken at 48 hours after chemical dosing on a 96-well plate.LTEA_HepaRG_JUN is one of 102 assay component(s) measured in the LTEA HepaRG cell culture assay. It is a marker of Cell proliferation, survival, death.Data from the assay component LTEA_HepaRG_JUN was analyzed into 1 endpoint. This assay endpoint, LTEA_HepaRG_JUN, was analyzed with bidirectional fitting relative to DMSO as the negative control and baseline of activity. Using a type of inducible reporter, measures of mRNA induction for gain or loss-of-signal activity can be used to understand regulation of transcription factor activity. To generalize the intended target to other relatable targets, this assay endpoint is annotated to the dna binding intended target family, where the subfamily is basic leucine zipper.
# A total of 1060 chemcials from the ToxCast library were tested in eight-point concentration-response experiments. Cell culture and cytotoxicity assays were conducted at Thermo Fisher Scientific's Custom Services facility (Madison, WI). A single lot of human HepaRG cells (Thermo Fisher Scientific, Frederick, MD) was used for the cell culture experiments. 96-well format collagen type I coated plates of human HepaRG cells were prepared using established methods. Briefly, cryopreserved HepaRG cells were thawed, plated at a density of approximately 100,000 cells/well in HepaRG Thaw, Plate, and General Purpose media (HPRG770, Thermo Fisher Scientific), and incubated for 48 hours. 0.5% DMSO was selected as vehicle control to balance the requisite need of DMSO in HepaRG cultures to maintain differentiation (for example, baseline metabolism, proportions of hepatocytes vs. cholangiocytes), while enabling further hepatic receptor pathway activation (for example, PXR and CAR) in response to chemical exposure. 48 hours after plating, the culture medium was replaced with HepaRG Serum-Free Incudtion Media. Cells were exposed to each test chemical in duplicate and maintained in CO2 incubators for another 48 hours. Chemical plates were thawed to room temperature and 200x concentrations of treatment groups were prepared. 8-point conentration-reponse curves were made with the highest exposure at 100 uM, followed by half-log dilutions, all in 0.5% DMSO. Each test plate contained variouse controls, induction positive controls (1mM phenobarbital), cytotoxicity positive controls ([…] aflatoxin B1), vehicle controls (0.5% DMSO), and total lysis controls (0.5% DMSO). Cell morphology images were taken using an Essen IncuCyte FLR automated microscope, with six 96-well plates imaged in about 24 minutes. Images were captured and exported and JPEG files. Spent culture media was transfered to black-well plates for the LDH assay, and remaining media was sorted at -80 C for later use. Cells were treated with RLT buffer and frozen until shipped for gene expression analysis. Total RNA was isolated from the cell suspension in 75 uL of Buffer RLT (Qiagen, Germantown, MD 20874) by Quintiles/Expression Analysis (Durham, NC) using a custom isolation procedure. Total RNA from each plate well was transferred to a preamplification plate. Fluidigm's 96.96 Dynamic ArrayTM (Fluidigm, Amsterdam, the Netherlands) technology was used for gene expression analyses by quantitative reverse transcription polymerase chain reaction (qRT-PCR, performed by Quintiles/Expression Analysis, Durham, NC)89. Standard TaqManTM Assays (Applied Biosystems/ThermoFisher Scientific, Foster City, CA) were used to assess the expression of 93 genes selected based on their selectivity and sensitivity to important hepatic receptors known to be modulated by environmental chemicals; importance in human hepatocyte functionality; and hepatotoxicity. […]
SMILES,outcome,AC50
O=Cc1ccccc1C=O,inactive,–
NC1CCCCC1,inactive,–
C/C=C/c1ccc(OC)cc1,inactive,–
CC(COCC(C)OC(=O)c1ccccc1)OC(=O)c1ccccc1 (stereo not given),inactive,–
C=CCc1ccc(OC)c(OC)c1,inactive,–
O=C1c2c(O)cccc2Cc2cccc(O)c21,inactive,–
C=CCCCCCCCCCCCC,inactive,–
O=C(O)CN(CC(=O)O)CC(=O)O,inactive,–
CC(=O)OCC(COC(C)=O)OC(C)=O,inactive,–
O=C(O)c1[nH]n(-c2ccc(S(=O)(=O)O)cc2)c(=O)c1N=Nc1ccc(S(=O)(=O)O)cc1,inactive,–
O=C1NC(=O)C(c2ccccc2)(c2ccccc2)N1,inactive,–
O=NO,inactive,–
O=C(NS(=O)(=O)/C=C/c1cccs1)c1ccc(F)cc1Br,inactive,–
CC(N)=O,inactive,–
Oc1ccccc1O,inactive,–
O=C1CCCCC1,inactive,–
Cc1cc(Cc2ccc(N)c(C)c2)ccc1N,inactive,–
O=C1O[C@H]([C@H](O)CO)C(O)=C1O,inactive,–
CC(=O)O,inactive,–
CC(C)c1cccc(C(C)C)c1,inactive,–

SMILES,outcome,AC50
CC(=O)O[C@]1(C(C)=O)CC[C@H]2[C@@H]3C=C(Cl)C4=CC(=O)[C@@H]5C[C@@H]5[C@]4(C)[C@H]3CC[C@@]21C,inactive,–
COc1ccc(OC(F)(F)F)cc1CN[C@H]1CCCN[C@H]1c1ccccc1,–,78.9 µM (active)
Cn1cnc2c1c(=O)[nH]c(=O)n2C,inactive,–
CO[C@@H]1COCC[C@@H]1N[C@@H]1CC[C@@](C(=O)N2CCc3ncc(C(F)(F)F)cc3C2)(C(C)C)C1,inactive,–
O=C1OC(c2ccc(O)cc2)(c2ccc(O)cc2)c2ccccc21,inactive,–
CN(C)C(=O)NC1(c2ccccc2)CCN(CCC[C@]2(c3ccc(Cl)c(Cl)c3)CCCN(C(=O)c3ccccc3)C2)CC1,–,20.2 µM (active)
COC(=O)[C@H]1[C@H]2C[C@@H]3c4[nH]c5cc(OC)ccc5c4CCN3C[C@H]2C[C@@H](OC(=O)c2cc(OC)c(OC)c(OC)c2)[C@@H]1OC,–,8.38 µM (active)
CCCCC(CC)COC(=O)CCCCCCCC(=O)OCC(CC)CCCC (stereo not given),inactive,–
Cc1c(C)c2c(c(C)c1O)CCC(C)(COc1ccc(CC3SC(=O)NC3=O)cc1)O2 (stereo not given),–,70.9 µM (active)
Oc1ccc(O)cc1,inactive,–
S=c1[nH]c2ccccc2s1,inactive,–
O=C(O)CC(O)(CC(=O)O)C(=O)O,inactive,–
OCC(O)CO,inactive,–
CC(C)(C)c1ccccc1,inactive,–
CC1=C(C)S(=O)(=O)CCS1(=O)=O,–,74.6 µM (active)
CC(=O)[C@@]1(O)CC[C@H]2[C@@H]3CCC4=CC(=O)CC[C@]4(C)[C@H]3CC[C@@]21C,inactive,–
C/C=C/C=C/C(=O)O,inactive,–
CCCCCCCCCCCCCCOS(=O)(=O)O,inactive,–
CS(=O)(=O)c1ccc([C@@H](C[C@H]2CCC(=O)C2)C(=O)Nc2cnccn2)cc1Cl,–,1.43 µM (active)
Cc1cn([C@H]2C=C[C@@H](CO)O2)c(=O)[nH]c1=O,inactive,–
